# Test results: PubChem BioAssay (Tox21)
# “And” between values parts separate entries of the source, which are not always exact repeats. Equal values may be shown once. Results filed as inconclusive are left out. Where a call stands in place of a potency, no number is given. Some structures have more than one record in an assay (separate samples or runs), and their calls can disagree. The source made the active and inactive calls. Unless noted, calls come from the whole dose curve; as a rule, active = well fitted curve in the direction sought with a large enough effect in the repeat runs; inconclusive = weak or mixed curves; inactive = no such curve, though single readings can be large; an effect the other way counts as inactive or inconclusive.
# Legend:
# [1] = qHTS assay to identify small molecule agonists of the peroxisome proliferator-activated receptor delta (PPARd) signaling pathway - cell viability counter screen (AID 743211); note: nearly all actives have a fitted effect of over 55% in size; note: potency is the fitted concentration of half-maximal effect
# In short: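 Viability of GeneBLAzer PPARd UAS-bla HEK293H cells was assessed after 17 h compound incubation at 37C, using CellTiter-Glo reagent added after the reporter read and luminescence recorded 30 min later.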
# [2] = target: Peroxisome proliferator-activated receptor delta (Homo sapiens) (UniProt Q03181); assay: qHTS assay to identify small molecule agonists of the peroxisome proliferator-activated receptor delta (PPARd) signaling pathway (AID 743212; calls by dose curve;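 note: HEK293H cells with PPARd UAS beta-lactamase reporter GeneBLAzer system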)
# In short: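 Beta-lactamase reporter readout: a ratiometric FRET signal from the LiveBLAzer substrate after 2 h at room temperature. Compound exposure at 37 °C in PPARδ-bla HEK293H cells driven by an upstream activator sequence.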
# [3] = qHTS assay to identify small molecule antagonists of the peroxisome proliferator-activated receptor delta (PPARd) signaling pathway - cell viability counter screen (AID 743213); note: nearly all actives have a fitted effect of over 50% in size; note: potency is the fitted concentration of half-maximal effect
# In short: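 In this counter screen, HEK293H cells carrying a UAS-beta-lactamase reporter are co-treated with test compounds and 300 nM L165041 (final) for 17 h at 37 C; cell viability is quantified by CellTiter-Glo luminescence.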
# [4] = target: Peroxisome proliferator-activated receptor delta (Homo sapiens) (UniProt Q03181); assay: qHTS assay to identify small molecule antagonists of the peroxisome proliferator-activated receptor delta (PPARd) signaling pathway (AID 743215; active = well fitted inhibition curve with a large enough effect in the signal ratio in the repeat runs, not every such curve was filed as active; the % refers to the signal ratio;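 note: cells stimulated with agonist L165041 at 300 nM final during compound exposure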; note: potency is the fitted concentration of half-maximal effect)
# In short: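 Agonist L165041 (300 nM final) added with compound to PPARd-bla HEK293H UAS-bla reporter cells; 17 h incubation at 37 C. Read-out: LiveBLAzer FRET substrate, 2 h at room temperature, fluorescence intensity.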
# [5] = qHTS assay to identify small molecule agonists of the farnesoid-X-receptor (FXR) signaling pathway - cell viability counter screen (AID 743218); note: nearly all actives have a fitted effect of over 45% in size; note: potency is the fitted concentration of half-maximal effect
# In short: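 Viability counter screen in the same wells: CellTiter-Glo luminescence, 30 min room-temperature incubation, measured after the beta-lactamase read. Cells were GeneBLAzer FXR-UAS-bla HEK 293T, compound-treated 16 h at 37C.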
# [6] = qHTS assay to identify small molecule antagonists of the farnesoid-X-receptor (FXR) signaling pathway - cell viability counter screen (AID 743221; active = well fitted cell-killing curve with a large enough effect in the repeat runs, not every such curve was filed as active; note: nearly all actives have a fitted effect of over 50% in size)
# In short: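 Quantitative HTS of the Tox21 10K library run in parallel with the beta-lactamase reporter read. HEK 293T cells carrying a UAS-driven bla reporter got compound and 50 uM CDCA (final) for 16 h; ATP-based luminescence followed.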
# [7] = target: Vitamin D3 receptor (Homo sapiens) (UniProt P11473); assay: qHTS assay to identify small molecule agonists of the vitamin D receptor (VDR) signaling pathway (AID 743222; calls by dose curve)
# In short: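 Agonist mode, beta-lactamase reporter: fluorescence from LiveBLAzer B/G FRET substrate (2 h, room temperature) read after 16 h compound treatment at 37 C of VDR-bla cells, which were pre-incubated 4 h after seeding.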
# [8] = target: Vitamin D3 receptor (Homo sapiens) (UniProt P11473); assay: qHTS assay to identify small molecule antagonists of the vitamin D receptor (VDR) signaling pathway (AID 743223; active = well fitted inhibition curve with a large enough effect in the signal ratio in the repeat runs, not every such curve was filed as active; the % refers to the signal ratio)
# In short: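 Fluorescence from LiveBLAzer B/G FRET substrate, read after 2 h at room temperature, reflects beta-lactamase reporter activity in VDR-bla cells treated 16 h at 37C with compounds and agonist 1alpha,25-dihydroxyvitamin D3 (3 nM final).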
# [9] = target: Bile acid receptor (Homo sapiens) (UniProt Q96RI1); assay: qHTS assay to identify small molecule antagonists of the farnesoid-X-receptor (FXR) signaling pathway (AID 743217; active = well fitted inhibition curve with a large enough effect in the signal ratio in the repeat runs, not every such curve was filed as active; the % refers to the signal ratio)
# In short: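 Antagonist mode: chenodeoxycholic acid at 50 uM final stimulates a UAS-driven beta-lactamase reporter in HEK 293T FXR-bla cells during 16 h, 37C compound exposure. Read-out is FRET substrate fluorescence after 2 h at room temperature.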
# [10] = target: Bile acid receptor (Homo sapiens) (UniProt Q96RI1); assay: qHTS assay to identify small molecule agonists of the farnesoid-X-receptor (FXR) signaling pathway (AID 743220; active = well fitted activation curve with a large enough effect in the signal ratio in the repeat runs, not every such curve was filed as active; the % refers to the signal ratio)
# In short: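 FXR-UAS-bla HEK 293T cells carrying a UAS-driven beta-lactamase reporter were plated for 5 h at 37C/5% CO2, then exposed to DMSO-dissolved Tox21 10K compounds for 16 h at 37C. A LiveBLAzer B/G FRET substrate was loaded for 2 h at room temperature before fluorescence reading.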
# Bile acid receptor (Homo sapiens), sequence (Q96RI1 whole entry, looked up): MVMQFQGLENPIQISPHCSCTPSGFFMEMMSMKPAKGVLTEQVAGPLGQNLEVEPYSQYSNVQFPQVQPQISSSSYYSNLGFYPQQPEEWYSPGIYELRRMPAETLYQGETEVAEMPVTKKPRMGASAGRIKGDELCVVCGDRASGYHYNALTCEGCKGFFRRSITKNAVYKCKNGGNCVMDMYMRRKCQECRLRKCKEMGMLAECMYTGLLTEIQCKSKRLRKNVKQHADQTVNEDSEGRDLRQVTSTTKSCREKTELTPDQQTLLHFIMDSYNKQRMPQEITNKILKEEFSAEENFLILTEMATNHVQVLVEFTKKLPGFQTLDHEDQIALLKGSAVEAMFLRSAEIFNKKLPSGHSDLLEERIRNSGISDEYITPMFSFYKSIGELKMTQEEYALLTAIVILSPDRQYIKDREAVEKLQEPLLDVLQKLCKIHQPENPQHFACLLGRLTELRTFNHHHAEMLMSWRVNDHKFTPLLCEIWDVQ
# Peroxisome proliferator-activated receptor delta (Homo sapiens), sequence (Q03181 whole entry, looked up): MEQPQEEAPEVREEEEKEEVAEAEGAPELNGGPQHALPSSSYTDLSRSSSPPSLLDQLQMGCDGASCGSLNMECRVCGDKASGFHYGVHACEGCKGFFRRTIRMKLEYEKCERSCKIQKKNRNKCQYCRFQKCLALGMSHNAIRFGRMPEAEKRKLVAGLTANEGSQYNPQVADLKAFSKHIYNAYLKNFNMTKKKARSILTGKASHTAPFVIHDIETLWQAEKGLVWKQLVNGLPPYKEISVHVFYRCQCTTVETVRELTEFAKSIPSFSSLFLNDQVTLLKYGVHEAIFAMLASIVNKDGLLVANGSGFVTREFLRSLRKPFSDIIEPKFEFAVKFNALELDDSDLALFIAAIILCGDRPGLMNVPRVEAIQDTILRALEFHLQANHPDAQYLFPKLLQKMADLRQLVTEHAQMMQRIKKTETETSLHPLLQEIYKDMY
# Vitamin D3 receptor (Homo sapiens), sequence (P11473 whole entry, looked up): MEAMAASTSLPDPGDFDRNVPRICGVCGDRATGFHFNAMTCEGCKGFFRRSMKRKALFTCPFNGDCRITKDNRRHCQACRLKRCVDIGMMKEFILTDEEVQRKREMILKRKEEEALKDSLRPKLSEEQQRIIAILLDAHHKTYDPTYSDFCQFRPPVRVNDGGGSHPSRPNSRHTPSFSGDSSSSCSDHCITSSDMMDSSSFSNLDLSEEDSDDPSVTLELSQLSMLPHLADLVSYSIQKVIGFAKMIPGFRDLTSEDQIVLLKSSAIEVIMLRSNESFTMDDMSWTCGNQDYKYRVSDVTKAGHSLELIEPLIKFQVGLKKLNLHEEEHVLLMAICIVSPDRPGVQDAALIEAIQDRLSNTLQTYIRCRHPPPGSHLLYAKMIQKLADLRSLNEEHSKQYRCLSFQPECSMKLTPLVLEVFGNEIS
Structure (SMILES),Potency [1],Potency [2],Potency [3],Potency [4],Potency [5],Potency [6],Potency [7],Potency [8],Potency [9],Potency [10]
COC(=O)C(C)N(C(=O)c1ccco1)c1c(C)cccc1C (stereo not drawn),inactive,inactive,inactive,inactive,inactive,inactive,inactive,inactive,,
C=CCOC(=O)c1ccccc1N,inactive,inactive,inactive,inactive,inactive,inactive,inactive,,,
CCCCCON=O,inactive,inactive,inactive,inactive,inactive,inactive,inactive,inactive,,
CCOP(=O)(Sc1ccccc1)Sc1ccccc1,inactive,inactive,inactive,,,inactive,inactive,inactive,inactive,
CCN(CC)CCN1C(=O)CN=C(c2ccccc2F)c2cc(Cl)ccc21,inactive,inactive,inactive,inactive,inactive,inactive,inactive,inactive,inactive,inactive
CO/N=C(\C(=O)OC)c1ccccc1CO/N=C(\C)c1cccc(C(F)(F)F)c1,21.9 µM (active),inactive,21.9 µM (active),4.9 µM (active),,,inactive,,,
CCC(C)Br (stereo not drawn),inactive,inactive,inactive,inactive,inactive,inactive,inactive,inactive,,
CCN(CC)CCc1c[nH]c2ccccc12,inactive,inactive,inactive,,inactive,inactive,,,inactive,inactive
CCNS(=O)(=O)C(F)(F)C(F)(F)C(F)(F)C(F)(F)C(F)(F)C(F)(F)C(F)(F)C(F)(F)F,inactive,inactive,inactive,,inactive,inactive,inactive,inactive,inactive,inactive
Oc1ccc(Cl)c(Cl)c1,inactive,inactive,inactive,,inactive,inactive,inactive,,,
COP(=S)(OC)Oc1ccc([N+](=O)[O-])c(C)c1,inactive,inactive,inactive,,inactive,inactive,,inactive,inactive,inactive
CNC(=O)/C=C(\C)OP(=O)(OC)OC,inactive,inactive,inactive,inactive,,inactive,inactive,inactive,inactive,inactive
CNC(C)(C)Cc1ccccc1,inactive,inactive,inactive,inactive,inactive,inactive,inactive,inactive,,
CC(C)NCC(O)c1ccccc1Cl (stereo not drawn),inactive,inactive,inactive,inactive,inactive,inactive,,,,
CC(Cl)CCl (stereo not drawn),inactive,inactive,inactive,inactive,inactive,inactive,inactive,inactive,,
CCOP(=O)(OCC)Oc1cc(C)nc(C(C)C)n1,inactive,inactive,inactive,inactive,inactive,inactive,,,inactive,inactive
C#CCO,inactive,inactive,inactive,inactive,inactive,inactive,inactive,inactive,,
c1cc[n+]2c(c1)-c1cccc[n+]1CC2,inactive,inactive,inactive,inactive,inactive,inactive,inactive,,,
O=C(O)[C@H](O)[C@@H](O)C(=O)O,inactive,inactive,inactive,,inactive,inactive,,,inactive,inactive
CSSC,inactive,inactive,inactive,inactive,inactive,inactive,inactive,inactive,,
CN1[C@@H]2CC[C@H]1CC(O)C2 (stereo partly drawn),inactive,inactive,inactive,inactive,inactive,inactive,inactive,inactive,,
ClCBr,inactive,inactive,inactive,inactive,inactive,inactive,inactive,,inactive,inactive
N#CSCc1ccccc1,inactive,inactive,inactive,inactive,inactive,,inactive,inactive,inactive,inactive
COc1ccc2c3c1O[C@H]1[C@H](O)CC[C@H]4[C@@H](C2)N(C)CC[C@@]341,inactive,inactive,inactive,inactive,inactive,inactive,,,,
ClC1=C(Cl)[C@]2(Cl)[C@H]3[C@H]([C@@H]4C=C[C@H]3C4)[C@@]1(Cl)C2(Cl)Cl,inactive and 15.5 µM (active),inactive,inactive,inactive,38.9 µM (active),inactive,inactive,inactive,,
CCOP(=S)(NC(C)C)Oc1ccccc1C(=O)OC(C)C (stereo not drawn),inactive,inactive,inactive,,21.9 µM (active),,,inactive,,inactive
